biological target: Fibroblast growth factor 2 (Homo sapiens) (UniProt P09038); experiment: basic fibroblast growth factor binding to printed compounds – biochemical, small-molecule microarray, 635/667 nm fluorescence, primary screen (AID 1133); conditions: FGF2, fluorescence 635/667, higher = more signal
Sequence (P09038 whole entry, looked up): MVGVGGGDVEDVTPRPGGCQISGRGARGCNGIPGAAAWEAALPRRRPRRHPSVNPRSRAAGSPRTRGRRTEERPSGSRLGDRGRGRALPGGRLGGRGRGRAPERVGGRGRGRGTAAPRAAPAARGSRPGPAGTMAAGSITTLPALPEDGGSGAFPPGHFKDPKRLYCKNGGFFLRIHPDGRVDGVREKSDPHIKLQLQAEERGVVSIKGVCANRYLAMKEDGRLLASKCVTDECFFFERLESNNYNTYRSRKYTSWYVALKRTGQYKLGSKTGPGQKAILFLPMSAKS

| Structure (SMILES) | composite z-score |
| --- | --- |
| C=C(/C(=C/C[C@H](OC(C)=O)c1ccc(CO)o1)c1cc(C(=O)OC)ccc1OC)C(C)C | 0.539 |
| [N-]=[N+]=Nc1ccccc1[C@H]1OC(c2ccc(OCCCO)cc2)=N[C@@]1(CCS(=O)(=O)c1ccccc1)C(N)=O | 0.0263 |
| COc1cc2c(cc1OC)CN(C(=O)[C@@H]1[C@H]3C(=O)O[C@H](c4ccccc4)[C@H](c4ccccc4)N3[C@H](c3ccccc3OCCO)[C@@]13C(=O)Nc1ccc(C#CCCO)cc13)CC2 | 0.409 |
| C[N+](C)(C)CCCCNC(=O)[C@@H]1C[C@@H]2C(=O)N[C@@H](Cc3ccccc3)C(=O)N2[C@@H]1c1cccc(OCCO)c1 | 1.55 |
| COCCOC(=O)N1C(=O)[C@@]2(c3cc(C#CCC(C(=O)OC)C(=O)OC)ccc31)[C@H](C(=O)Nc1nc3ccccc3s1)[C@H]1C(=O)O[C@H](c3ccccc3)[C@H](c3ccccc3)N1[C@@H]2c1ccccc1OCCO | 0.579 |
| CCC[C@@H]1C[C@@]1(CCC)[C@@H](NS(=O)(=O)c1cccc2cccnc12)c1ccc(Cl)cc1 | -1.68 |
| C=CCNC(=O)[C@@H]1[C@H]2C(=O)O[C@H](c3ccccc3)[C@H](c3ccccc3)N2[C@H](c2ccc(O)cc2)[C@@]12C(=O)N(C(=O)OCCOC)c1ccc(C#CCNC(N)=O)cc12 | 1.45 |
| COCCOC(=O)N1C(=O)[C@@]2(c3cc(C#CCCO)ccc31)[C@H](C(=O)N1CCCCCCC1)[C@H]1C(=O)O[C@H](c3ccccc3)[C@H](c3ccccc3)N1[C@@H]2c1ccc(OCCO)cc1 | 1.51 |
| COC(=O)[C@@]1(CCC(=O)OC(C)(C)C)N=C(c2ccc(OCCCO)cc2)O[C@H]1c1ccccc1N=[N+]=[N-] | 0.0436 |

— PubChem BioAssay
